According to PubChem BioAssay (NCATS):
Records with an inconclusive call do not appear. A call without a number means that no potency is given here. Calls of active or inactive are those of the source. Calls follow the shape of the dose curve; as a rule, active = well fitted inhibition curve with a large enough effect; inconclusive = small, poorly fitted or top-dose-only effect; inactive = flat fitted curve, though single readings scatter.

Experiment: Primary qHTS for inhibitors of nuclear receptor binding SET domain protein 2 (NSD2) in an isogenic RCH-ACV NSD2 p.E1099K mutant (9B) (AID 1645876); also: nearly all actives have a fitted effect of over 70% in size
Details: RCH-ACV (leukaemia line) NSD2 E1099K (9B) viability, CellTiter-Glo, 72 h; series mostly up to 44.9 µM
Potency is read from the fitted curve at half-maximal effect.

Row | SMILES | Potency | outcome | activity change, negative = viability loss
1 | N#CC(OC1OC(COC2OC(CO)C(O)C(O)C2O)C(O)C(O)C1O)c1ccccc1 (stereo unspecified) | inactive |  | 
2 | CCc1[nH]c2ccc(OC)cc2c1CCN(C)C | inactive |  | 
3 | CN1C(=O)N(c2ccc(C#N)c(C(F)(F)F)c2)C(=O)[C@]1(CO)c1ccccc1 | inactive |  | 
4 | COc1cc(CCNCc2ccccc2O)c(OC)cc1C#N | inactive |  | 
5 | COC1=CC(=O)O[C@@H](CCc2ccccc2)C1 | inactive |  | 
6 | COC1CC(OC2CCC3(C)C(=CCC4C3CCC3(C)C(C(C)OC5OC(COC6OC(CO)C(O)C(O)C6O)C(O)C(O)C5O)CCC43O)C2)OC(C)C1OC1OC(C)C(O)C(OC)C1O (stereo unspecified) |  | inactive [at 9.23 µM] | 
7 | CC(C)=C1CC[C@]23CO[C@H](C2)[C@@](O)(C(=O)O)CCC13 (stereo partly specified) | inactive |  | 
8 | Cc1cn(C[C@H](N)C(=O)O)c(=O)n(Cc2cc(-c3ccccc3)sc2C(=O)O)c1=O | inactive |  | 
9 | CCCCCCn1c(=O)c(C(=O)Nc2ccc(C(=O)OCCC)cc2)c(O)c2ccccc21 |  | inactive [at 9.23 µM] | 
10 | CC(N)Cc1c[nH]c2ccccc12 (stereo unspecified) | inactive |  | 
11 | OCCCCC#Cc1cncc(OC[C@@H]2CCN2)c1 | inactive |  | 
12 | CC1=C2C(=O)C3[C@@H](CC=C4C[C@@H](O)CC[C@@]43C)[C@@H]2CC[C@]12O[C@@H]1C[C@H](C)CN[C@H]1[C@H]2C (stereo partly specified) | inactive |  | 
13 | C/C=C(\C)C(=O)OC1C(C)OC(OC2C(C)OC(OC3CCC4(C)C(=CCC5C4CCC4(C)C(C(C)OC6OC(COC7OC(CO)C(O)C(O)C7O)C(O)C(O)C6O)CCC54O)C3)CC2OC)C(O)C1OC (stereo unspecified) |  |  | -3.12% [at 9.23 µM] (inactive)
14 | CC(CCc1ccc(O)cc1)O[C@@H]1O[C@H](CO[C@H]2OC[C@](O)(CO)[C@H]2O)[C@@H](O)[C@H](O)[C@H]1O (stereo partly specified) | inactive |  | 
15 | COC(=O)[C@@]12C(=O)C(C)C(=O)[C@]1(C)C(C)=C[C@H]1[C@]3(C=O)CC[C@H](OC(C)=O)C(C)(C)[C@H]3CC[C@@]12C (stereo partly specified) | inactive |  | 
16 | CCN1C[C@]2(COC)[C@H](O)C[C@H](OC)[C@]34[C@@H]5C[C@]6(O)[C@H](OC(=O)c7ccccc7)[C@@H]5[C@@](O)([C@H]([C@H](OC)[C@H]23)[C@@H]14)[C@@H](O)[C@@H]6OC | inactive |  | 
17 | COC1C(O)C(OC2CCC3(C=O)C(CCC4C3CCC3(C)C(C5=CC(=O)OC5)CCC43O)C2)OC(C)C1OC1OC(CO)C(O)C(O)C1O (stereo unspecified) | 171 nM (active) |  | 
18 | CC[C@H]1CN2CC[C@H]1C[C@@H]2[C@@H](O)c1ccnc2ccc(OC)cc12 | inactive |  | 

Row | SMILES | Potency | outcome | activity change, negative = viability loss
19 | COC1CC(OC2CCC3(C=O)C(CCC4C3CCC3(C)C(C5=CC(=O)OC5)CCC43O)C2)OC(C)C1OC1OC(CO)C(O)C(O)C1O (stereo unspecified) | 85.8 nM (active) |  | 
20 | CCC(C)(OC(C)=O)C(=O)O[C@H]1[C@H](OC(C)=O)C[C@@H]2[C@@](C)([C@@H]3C[C@H]4C=CO[C@H]4O3)[C@H](C)C[C@H](OC(C)=O)[C@@]2(COC(C)=O)[C@@]12CO2 (stereo partly specified) | inactive |  | 
21 | C[C@]12CC[C@H]3[C@@H]([C@H](O)CC4=CC(=O)CC[C@@]43C)[C@@H]1CC[C@@H]2O | inactive |  | 
22 | COC1CC(O[C@H]2CC[C@]3(C=O)C4CC[C@]5(C)[C@@H](C6=CC(=O)OC6)CC[C@]5(O)[C@@H]4CC[C@]3(O)C2)OC(C)C1O[C@@H]1O[C@H](CO)[C@@H](O)[C@H](O)[C@H]1O (stereo partly specified) | 54.1 nM (active) |  | 
23 | CCC(C)(C#N)O[C@@H]1O[C@H](CO)[C@@H](O)[C@H](O)[C@H]1O (stereo partly specified) | inactive |  | 
24 | CC(C)[C@@H](CN1CC[C@@](C)(c2cccc(O)c2)[C@@H](C)C1)NC(=O)[C@H]1Cc2ccc(O)cc2CN1 | 18300 nM (active) |  | 
25 | COc1ccc2c(c1)/C(=C/c1cnc[nH]1)C(=O)N2 | 13000 nM (active) |  | 
26 | Clc1ccc(N2C[C@H]3CC[C@@H](C2)N3)nn1 | inactive |  | 
27 | CC[C@H]1CN2CC[C@H]1C[C@H]2[C@H](O)c1ccnc2ccc(OC)cc12 | inactive |  | 
28 | CCN1C[C@]2(OC(=O)c3ccccc3NC(C)=O)CC[C@H](OC)[C@@]34[C@@H]2C[C@@H]([C@@H]13)[C@@]1(O)C[C@H](OC)[C@H]2C[C@@H]4[C@]1(O)[C@H]2OC | inactive |  | 
29 | C[CH2][Hg][S]c1ccccc1C(=O)O | 668 nM (active) |  | 
30 | CCc1c(C(=O)C(N)=O)c2c(OCC(=O)OC)cccc2n1Cc1ccccc1 | inactive |  | 
31 | O=C1C[C@@H]2OCC=C3CN4CC[C@]56c7ccccc7N1[C@H]5[C@H]2[C@H]3C[C@H]46 | inactive |  | 
32 | COC(=O)C1(C)CCC(=O)C2(C)c3c(O)cc(C(C)C)cc3C(O)C(OC(C)=O)C12 (stereo unspecified) | inactive |  | 
33 | CO[C@@H]1[C@H](O)[C@@H](O[C@@H]2C[C@H]3CC[C@@H]4C(CC[C@]5(C)[C@@H](C6=CC(=O)OC6)CC[C@]45O)[C@@]3(C)[C@H](O)C2)O[C@H](C)[C@@H]1O[C@@H]1O[C@H](CO)[C@@H](O)[C@H](O)[C@H]1O (stereo partly specified) | 121 nM (active) |  | 
34 | COc1cc(C)[nH]c(=O)c1CNC(=O)c1c(C)n([C@H](C)C2CCOCC2)c2ccccc12 | inactive |  | 
35 | C=C(CO)C(=O)O[C@H]1C/C(C)=C/CC/C(CO)=C/[C@H]2OC(=O)C(=C)[C@H]12 | inactive |  | 
36 | CC(=O)OC1CC(O)C2(C)C(CC(OC(C)=O)C3(C)C2CCC2(C)C(c4ccoc4)C(=O)C4OC423)C1(C)C (stereo unspecified) | inactive |  | 
